These results are taken from the supplement of paper PMC4954754.

± gives the uncertainty stated by the source.

In this assay the test system is HEK293T-Rex XBP1-RLuc. Kind of assay: XBP1-RLuc splicing reporter activation, triplicate, relative to 500 nM thapsigargin (% of thapsigargin); higher = stronger IRE1/XBP1s reporter activation. Particulars: 6.8 µM; 18 h; screen: confirmation. How it is done: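 HEK293T-Rex cells stably expressing the ERSE-firefly luciferase (BiP promoter, ATF6-preferring) or XBP1-splicing Renilla luciferase (IRE1/XBP1s) reporter, 1536-well plates, compound at 6.8 µM for 18 hr at 37 °C; luminescence read […] and expressed as % activation = 100*(compound - median DMSO)/(median 500 nM thapsigargin - median DMSO). Primary screen was single-pass; confirmation screen in triplicate (mean ± SD).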
On to `O=C(CCCN1CCC2(CC1)C(=O)NCN2c1ccccc1)c1ccc(F)cc1`, for which the “XBP1-RLuc splicing reporter activation” value turned out to be 202 ± 6.1.

As for `C/C=C(/C)C(=O)O[C@H]1C(C)=C2[C@H]([C@@H]1OC(=O)CCCCCCC)[C@@](C)(OC(C)=O)C[C@H](OC(=O)CCC)[C@@]1(O)[C@H]2OC(=O)[C@@]1(C)O`, the “XBP1-RLuc splicing reporter activation” value worked out at 104.

Consider `O=C(CCCN1CCC2(CC1)C(=O)N(Cc1cccc(F)c1)CN2c1ccccc1)c1ccc(F)cc1`, for which the “XBP1-RLuc splicing reporter activation” value turned out to be 185 ± 9.3.

For `CC(=O)NC1C(OC2OC(CC(O)C3OC(n4ccc(=O)[nH]c4=O)C(O)C3O)C(O)C(O)C2NC(=O)/C=C\CCCCCCCCCC(C)C)OC(CO)C(O)C1O` (stereo not given), the “XBP1-RLuc splicing reporter activation” value came to 61.23 ± 0.33.

As to `CNc1ccc2oc(C[C@H]3O[C@@]4(CC[C@H]3C)O[C@H]([C@H](C)C(=O)c3ccc[nH]3)[C@H](C)C[C@H]4C)nc2c1C(=O)O`, the “XBP1-RLuc splicing reporter activation” value is 50 ± 2.1.
